Results taken from PubChem BioAssay AID1159580 (chemical genetic matrix, 2015).
“And” between values parts separate entries of the source, which are not always exact repeats. Equal values may be shown once. Screen size: about 5,500 compounds; about 2,000 (36%) were called active. Not shown: some 18% with an inconclusive outcome. No stated cut-off is given here; in the data, active means normalized growth mostly below about 0.91 (no sharp cut-off); inconclusive means no clear call, values can overlap the other calls; inactive means mostly above about 0.92. The list shows a part of the results.

Assay: chemical genetic growth profiling, strain panel (AID 1159580);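 further: tested at 20 µM; growth read once vehicle control cultures reached saturation at 30 °C; 1 = growth at the plate median or of vehicle wells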
Conditions: S. cerevisiae deletion strains, growth OD

Measured: normalized growth

COc1cnc(NS(=O)(=O)c2ccc(N)cc2)nc1
inactive: locus YAL021C, strain ccr4, stronger effect = lower value 1.01 | locus YAL026C, strain drs2, stronger effect = lower value 1 | locus YAL030W, strain snc1, stronger effect = lower value 1.01 | locus YBL061C, strain skt5, stronger effect = lower value 0.994 | locus YBR009C, strain hhf1, stronger effect = lower value 1.01 | locus YBR021W, strain FUR4, stronger effect = lower value 1.02 | locus YBR023C, strain chs3, stronger effect = lower value 0.998 | locus YBR171W, strain sec66, stronger effect = lower value 0.993 | locus YBR229C, strain ROT2, stronger effect = lower value 0.956 | locus YBR231C, strain swc5, stronger effect = lower value 0.991 | locus YBR279W, strain paf1, stronger effect = lower value 0.993 | locus YCL011C, strain gbp2, stronger effect = lower value 1 | locus YCL016C, strain dcc1, stronger effect = lower value 0.983 | locus YCL029C, strain bik1, stronger effect = lower value 0.98 | locus YCL069W, strain vba3, stronger effect = lower value 1 | locus YCR088W, strain abp1, stronger effect = lower value 1 | locus YDL005C, strain med2, stronger effect = lower value 0.997 | locus YDL035C, strain GPR1, stronger effect = lower value 0.996 | locus YDL040C, strain nat1, stronger effect = lower value 1 | locus YDL074C, strain BRE1, stronger effect = lower value 0.988 | locus YDL101C, strain DUN1, stronger effect = lower value 0.98 | locus YDL134C, strain PPH21, stronger effect = lower value 1 | locus YDL185W, strain tfp1, stronger effect = lower value 0.962 | locus YDL192W, strain arf1, stronger effect = lower value 0.972 | locus YDR001C, strain nth1, stronger effect = lower value 0.997 | locus YDR069C, strain doa4, stronger effect = lower value 1.01 | locus YDR101C, strain arx1, stronger effect = lower value 0.983 | locus YDR137W, strain rgp1, stronger effect = lower value 0.996 | locus YDR159W, strain sac3, stronger effect = lower value 0.92 | locus YDR162C, strain NBP2, stronger effect = lower value 0.992 | locus YDR195W, strain ref2 0.984 | locus YDR297W, strain sur2, stronger effect = lower value 1.01 | locus YDR318W, strain mcm21, stronger effect = lower value 0.986 | locus YDR334W, strain swr1, stronger effect = lower value 0.998 | locus YDR335W, strain msn5, stronger effect = lower value 0.993 | locus YDR388W, stronger effect = lower value 0.985 | locus YDR392W, strain spt3, stronger effect = lower value 0.925 | locus YDR502C, strain sam2, stronger effect = lower value 0.987 | locus YEL003W, strain gim4, stronger effect = lower value 1 | locus YEL037C, strain rad23, stronger effect = lower value 0.999 | locus YEL061C, strain CIN8 (second series), stronger effect = lower value 1 | locus YEL061C, strain CIN8, stronger effect = lower value 0.979 | locus YER015W, strain faa2, stronger effect = lower value 1 | locus YER016W, strain bim1, stronger effect = lower value 0.998 | locus YER110C, stronger effect = lower value 0.969 | locus YER111C, strain swi4, stronger effect = lower value 1.01 | locus YER155C, strain BEM2 (second series), stronger effect = lower value 1.02 | locus YER155C, strain BEM2, stronger effect = lower value 1 | locus YER167W, strain BCK2, stronger effect = lower value 0.99 | locus YFR010W, strain ubp6, stronger effect = lower value 0.989 | locus YGL078C, strain dbp3, stronger effect = lower value 0.978 | locus YGL086W, strain mad1, stronger effect = lower value 0.985 | locus YGL167C, strain pmr1, stronger effect = lower value 0.993 | locus YGL173C, strain kem1, stronger effect = lower value 1.01 | locus YGL227W, strain vid30, stronger effect = lower value 1 | locus YGL240W, strain doc1, stronger effect = lower value 0.994 | locus YGL248W, strain PDE1, stronger effect = lower value 0.976 | locus YGL253W, strain hxk2, stronger effect = lower value 0.994 | locus YGR135W, strain pre9, stronger effect = lower value 0.988 | locus YGR229C, strain SMI1, stronger effect = lower value 1.01 | locus YGR252W, strain gcn5, stronger effect = lower value 0.949 | locus YHR013C, strain ard1, stronger effect = lower value 1 | locus YHR027C, strain rpn1, stronger effect = lower value 0.982 | locus YHR030C, strain SLT2, stronger effect = lower value 1 and 0.997 | locus YHR079C, strain IRE1 (second series), stronger effect = lower value 0.984 | locus YHR079C, strain IRE1, stronger effect = lower value 0.989 | locus YHR094C, strain hxt1, stronger effect = lower value 0.984 | locus YHR129C, strain ARP1, stronger effect = lower value 0.997 | locus YHR142W, strain chs7, stronger effect = lower value 1 | locus YHR200W, strain rpn10, stronger effect = lower value 0.969 | locus YIL066C, strain RNR3, stronger effect = lower value 0.978 | locus YIL073C, strain SPO22, stronger effect = lower value 0.999 | locus YIL125W, strain kgd1, stronger effect = lower value 0.974 | locus YIR030C, strain dcg1, stronger effect = lower value 0.982 | locus YJL092W, strain hpr5, stronger effect = lower value 1 | locus YJL095W, strain BCK1 (second series), stronger effect = lower value 0.988 | locus YJL095W, strain BCK1, stronger effect = lower value 0.983 and 1.01 | locus YJL115W, strain asf1, stronger effect = lower value 0.993 | locus YJL129C, strain trk1, stronger effect = lower value 0.986 | locus YJL134W, strain LCB3, stronger effect = lower value 0.995 | locus YJL154C, strain vps35, stronger effect = lower value 1 | locus YJL164C, strain tpk1, stronger effect = lower value 0.981 | locus YJL166W, strain qcr8, stronger effect = lower value 1.01 | locus YJL168C, strain set2, stronger effect = lower value 0.982 | locus YJL187C, strain SWE1 (second series), stronger effect = lower value 0.965 | locus YJR043C, strain POL32, stronger effect = lower value 0.992 | locus YJR066W, strain TOR1, stronger effect = lower value 0.934
